In PubChem BioAssay:
Activity calls are given as the source filed them. Unless noted, no rule for the calls is given here.

Assays:
[1] = compounds binding Alexa647 anti-His antibody – biochemical, small-molecule microarray, 635 nm fluorescence, artefact control for SMM control protein annotation, primary screen (AID 1128); conditions: higher = more signal;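 also: score merges feature fluorescence with signal-to-noise for each printed compound spot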
[2] = tested on: Human papillomavirus type 1a E7 protein (residues 1-88); assay: HPV1a E7 small-molecule binders, primary screen, biochemical, small-molecule microarray, residues 1-88, 635 nm (AID 1129); conditions: small-molecule microarray binding, fluorescence 635 nm; higher = more signal
[3] = molecular target: Focal adhesion kinase 1 (Homo sapiens) (UniProt Q05397); assay: PTK2 protein binding on printed compound slides – biochemical, small-molecule microarray, 635/667 nm fluorescence, BSA, DTT, primary screen (AID 1130); conditions: 635 nm fluorescence, higher = more signal;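 also: composite of spot emission at 667 nm and signal to noise over triplicate slides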
[4] = tested on: Fibrinogen (Alexa647-labelled); assay: Alexa647-fibrinogen binding to printed small molecules – biochemical, small-molecule microarray, 635/667 nm fluorescence, artefact control for SMM control-protein annotation, profiling panel (AID 1131); conditions: fibrinogen-A647 binding fluorescence, higher = more signal;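 also: z-score merges 667 nm fluorescence with per-spot signal-to-noise over triplicate slides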
[5] = molecular target: Follistatin (Homo sapiens) (UniProt P19883); assay: FST protein binding to printed compounds – biochemical, small-molecule microarray, 635/667 nm fluorescence, primary screen (AID 1132); conditions: 635 nm fluorescence, higher = more signal
[6] = molecular target: Fibroblast growth factor 2 (Homo sapiens) (UniProt P09038); assay: basic fibroblast growth factor binding to printed compounds – biochemical, small-molecule microarray, 635/667 nm fluorescence, primary screen (AID 1133); conditions: FGF2, fluorescence 635/667, higher = more signal
[7] = JC-1 mitochondrial potential readout, lung cancer cells – cell-based, A549, JC-1 fluorescence, basal, 24 h, 100 nL, profiling panel (AID 1138); conditions: higher = more signal;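 also: A549 lung adenocarcinoma cells under basal conditions with no added stimulus; test concentration not given here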
Lefty1 = Lefty1 protein binding to printed compounds – biochemical, small-molecule microarray, 635/667 nm fluorescence, primary screen (AID 1139); conditions: fluorescence 635/667, higher = more signal
[8] = tested on: wheat germ agglutinin (Triticum aestivum), Alexa647-labelled; assay: Alexa647-WGA lectin binding to printed small molecules – biochemical, small-molecule microarray, 635/667 nm fluorescence, artefact control for SMM control-protein annotation, profiling panel (AID 1140); conditions: WGA-A647 binding, 635 nm fluorescence, higher = more signal;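 also: score merges 667 nm feature emission with signal to noise over triplicate slides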
[9] = molecular target: Luciferin 4-monooxygenase (Photinus pyralis) (UniProt P08659); assay: inhibition of purified Photinus pyralis luciferase – biochemical, luminescence, purified enzyme, 2006 set, primary screen (AID 1141); conditions: purified firefly luciferase, SteadyGlo luminescence, 30 min; higher = more signal, called active from +8 up or from −8 down;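 also: cell-free assay with purified firefly luciferase at 100 ng per well in PBS; test concentration not given here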
[10] = tested on: Wnt5a (protein binding on small-molecule microarray); assay: small molecules binding Wnt5a protein – biophysical, small-molecule microarray, 635/667 nm fluorescence, primary screen (AID 1142); conditions: 635 nm fluorescence, higher = more signal;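 also: fluorescence read at 667 nm with signal to noise per printed feature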
[11] = ATP-based viability of Huh7 replicon cells – cell-based, CellTiter-Glo luminescence, basal, 48 h, cytotoxicity control for HCV replication inhibitor project, primary screen (AID 1143); conditions: higher = more signal, called active from +8 up or from −8 down;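 also: Huh7 hepatoma cells carrying a hepatitis C replication reporter with no stimulus; test concentration not given here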
[12] = Pseudomonas biofilm growth suppression – PAO1 strain, BacTiter-Glo luminescence, LB-PBS, primary screen (AID 1144); conditions: P. aeruginosa PAO1 biofilm, 12 h, higher = more signal
[13] = basal CRE-LacZ reporter activity in PC12 – cell-based, unstimulated, primary screen (AID 1145); conditions: no forskolin, luminescence, 4.5 h, higher = more signal, called active from +8 up or from −8 down
[14] = forskolin-driven CRE-LacZ activity in PC12 – cell-based, CRE-LacZ reporter, forskolin-stimulated, primary screen (AID 1146); conditions: luminescence, 4.5 h, higher = more signal, called active from +8 up or from −8 down;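 also: PC12 cells with 6xCRE LacZ reporter stimulated by forskolin 10 µM; beta-galactosidase reporter signal reflecting CREB driven transcription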
[15] = molecular target: Streptavidin (Streptomyces avidinii) (UniProt P22629); assay: compounds binding control protein streptavidin – biophysical, small-molecule microarray, 635/667 nm fluorescence, artefact control for SMM compound annotation, primary screen (AID 1147); conditions: higher = more signal;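 also: signal reflects streptavidin binding to arrayed compounds as a control protein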
[16] = probe aInhba binding on compound microarray – biochemical, small-molecule microarray, 635/667 nm fluorescence, primary screen (AID 1148); conditions: higher = more signal;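 also: score merges 667nm spot fluorescence with signal-to-noise for antibody binding to printed compounds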
Torsin-1A (Homo sapiens) [17] = molecular target: Torsin-1A (Homo sapiens) (UniProt O14656); assay: TOR1A wild-type binding on microarray – cell lysate, small-molecule microarray, lysate, 635/667 nm, primary screen (AID 1149); conditions: COS7 hTOR1A-WT lysate, 635 nm fluorescence, higher = more signal
Torsin-1A (Homo sapiens) [18] = molecular target: Torsin-1A (Homo sapiens) (UniProt O14656); assay: torsin A mutant lysate binding on microarrays – cell lysate, small-molecule microarray, COS7 lysate, 635/667 nm fluorescence, primary screen (AID 1150); conditions: COS7 hTOR1A mutant lysate, 635 nm fluorescence, higher = more signal;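 also: score pools 667 nm emission and signal to noise measuring lysate protein binding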
[19] = tested on: Sonic hedgehog protein (Shh); assay: Sonic hedgehog microarray binding compounds – biochemical, small-molecule microarray, 635/667 nm fluorescence, primary screen (AID 1151); conditions: 635 nm fluorescence, higher = more signal;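 also: Shh protein binding to compounds spotted on small-molecule microarray slides; score combines spot fluorescence intensity with signal-to-noise across triplicate slides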

Focal adhesion kinase 1 (Homo sapiens), sequence (Q05397 whole entry, looked up): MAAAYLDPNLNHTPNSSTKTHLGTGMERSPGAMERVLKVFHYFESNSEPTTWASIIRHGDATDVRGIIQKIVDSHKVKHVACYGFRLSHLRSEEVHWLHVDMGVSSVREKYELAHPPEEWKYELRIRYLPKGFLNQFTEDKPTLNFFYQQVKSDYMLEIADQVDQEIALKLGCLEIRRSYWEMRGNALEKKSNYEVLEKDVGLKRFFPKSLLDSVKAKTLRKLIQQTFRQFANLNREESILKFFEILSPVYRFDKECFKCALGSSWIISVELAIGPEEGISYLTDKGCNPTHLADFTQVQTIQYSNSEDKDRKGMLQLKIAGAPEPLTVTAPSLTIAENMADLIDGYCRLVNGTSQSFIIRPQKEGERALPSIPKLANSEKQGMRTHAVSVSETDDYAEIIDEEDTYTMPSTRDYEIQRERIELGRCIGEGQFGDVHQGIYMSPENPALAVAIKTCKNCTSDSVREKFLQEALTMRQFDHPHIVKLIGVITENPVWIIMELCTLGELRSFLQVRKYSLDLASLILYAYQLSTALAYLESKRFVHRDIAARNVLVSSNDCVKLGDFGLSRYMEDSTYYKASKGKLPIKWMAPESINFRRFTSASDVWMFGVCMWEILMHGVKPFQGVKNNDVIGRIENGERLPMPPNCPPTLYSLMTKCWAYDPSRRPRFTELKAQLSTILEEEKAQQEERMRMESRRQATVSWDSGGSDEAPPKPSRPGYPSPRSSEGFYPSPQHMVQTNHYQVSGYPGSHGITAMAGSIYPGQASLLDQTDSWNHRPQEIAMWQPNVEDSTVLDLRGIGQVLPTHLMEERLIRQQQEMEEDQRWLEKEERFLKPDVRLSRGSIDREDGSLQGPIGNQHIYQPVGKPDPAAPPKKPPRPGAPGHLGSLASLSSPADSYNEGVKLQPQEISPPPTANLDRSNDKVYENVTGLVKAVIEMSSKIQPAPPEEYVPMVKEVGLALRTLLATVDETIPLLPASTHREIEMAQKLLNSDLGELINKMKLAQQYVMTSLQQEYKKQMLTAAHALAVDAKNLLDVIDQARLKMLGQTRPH
Fibroblast growth factor 2 (Homo sapiens), sequence (P09038 whole entry, looked up): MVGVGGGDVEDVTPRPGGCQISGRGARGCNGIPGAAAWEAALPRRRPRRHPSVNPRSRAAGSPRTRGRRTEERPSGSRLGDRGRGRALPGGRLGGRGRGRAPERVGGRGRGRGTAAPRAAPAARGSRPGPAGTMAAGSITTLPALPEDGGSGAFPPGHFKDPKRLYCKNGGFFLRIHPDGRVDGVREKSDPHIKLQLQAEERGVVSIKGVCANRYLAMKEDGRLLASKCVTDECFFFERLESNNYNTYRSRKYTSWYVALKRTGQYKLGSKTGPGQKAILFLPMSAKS
Streptavidin (Streptomyces avidinii), sequence (P22629 whole entry, looked up): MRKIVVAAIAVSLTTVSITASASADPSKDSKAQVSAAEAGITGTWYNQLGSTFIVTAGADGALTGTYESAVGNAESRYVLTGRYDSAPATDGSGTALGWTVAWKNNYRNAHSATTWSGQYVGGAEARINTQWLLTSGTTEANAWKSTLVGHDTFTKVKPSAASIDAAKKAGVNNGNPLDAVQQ
Luciferin 4-monooxygenase (Photinus pyralis), sequence (P08659 whole entry, looked up): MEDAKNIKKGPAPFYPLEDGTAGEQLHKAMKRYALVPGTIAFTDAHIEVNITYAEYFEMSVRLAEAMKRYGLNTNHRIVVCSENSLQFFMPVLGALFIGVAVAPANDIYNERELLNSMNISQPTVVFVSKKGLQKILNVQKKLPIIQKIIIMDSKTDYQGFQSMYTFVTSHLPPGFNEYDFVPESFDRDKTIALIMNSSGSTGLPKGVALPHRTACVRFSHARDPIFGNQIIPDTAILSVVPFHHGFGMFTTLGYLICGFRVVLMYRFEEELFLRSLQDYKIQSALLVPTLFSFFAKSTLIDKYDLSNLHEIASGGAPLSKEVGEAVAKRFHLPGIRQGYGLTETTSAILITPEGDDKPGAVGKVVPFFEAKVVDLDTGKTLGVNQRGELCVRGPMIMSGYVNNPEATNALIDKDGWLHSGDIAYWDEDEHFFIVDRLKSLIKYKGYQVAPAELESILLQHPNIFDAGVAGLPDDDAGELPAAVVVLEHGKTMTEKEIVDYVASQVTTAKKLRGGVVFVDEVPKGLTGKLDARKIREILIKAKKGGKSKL
Follistatin (Homo sapiens), sequence (P19883 whole entry, looked up): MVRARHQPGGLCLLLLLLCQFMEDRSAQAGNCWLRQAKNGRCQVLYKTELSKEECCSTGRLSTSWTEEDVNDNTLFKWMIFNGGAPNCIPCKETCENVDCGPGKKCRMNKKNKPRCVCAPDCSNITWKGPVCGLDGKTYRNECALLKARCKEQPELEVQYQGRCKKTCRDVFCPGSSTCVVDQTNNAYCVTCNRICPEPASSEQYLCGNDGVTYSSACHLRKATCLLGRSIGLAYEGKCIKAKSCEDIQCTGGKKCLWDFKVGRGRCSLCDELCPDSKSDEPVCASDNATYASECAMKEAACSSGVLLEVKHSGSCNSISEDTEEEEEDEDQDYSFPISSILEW
Torsin-1A (Homo sapiens), sequence (O14656 whole entry, looked up): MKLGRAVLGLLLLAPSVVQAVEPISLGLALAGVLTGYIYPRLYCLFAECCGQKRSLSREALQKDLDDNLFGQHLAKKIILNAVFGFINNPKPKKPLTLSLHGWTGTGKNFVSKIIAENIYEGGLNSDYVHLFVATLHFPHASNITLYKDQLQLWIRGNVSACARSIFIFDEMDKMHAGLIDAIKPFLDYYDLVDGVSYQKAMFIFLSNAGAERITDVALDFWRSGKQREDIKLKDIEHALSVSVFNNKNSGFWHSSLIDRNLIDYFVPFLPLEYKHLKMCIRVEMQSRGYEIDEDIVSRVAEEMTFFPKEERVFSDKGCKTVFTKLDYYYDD

Compound	composite z-score [1]	composite z-score [2]	composite z-score [3]	composite z-score [4]	composite z-score [5]	composite z-score [6]	z-score [7]	composite z-score (Lefty1)	composite z-score [8]	z-score [9]	composite z-score [10]	z-score [11]	z-score [12]	z-score [13]	z-score [14]	composite z-score [15]	composite z-score [16]	composite z-score (Torsin-1A (Homo sapiens) [17])	composite z-score (Torsin-1A (Homo sapiens) [18])	composite z-score [19]
C=C(C(=O)CC[C@@H](OC(C)=O)c1ccc(CO)o1)C(C)C	0.922	-0.218	-0.26	0.454	1.33	1.49	-0.246	1.59	-0.0963	-1.76 (inactive)	0.911	1.18 (inactive)	-0.947 (inactive)	0.275 (inactive)	2.17 (inactive)	0.0155	-0.0427	-0.427	-0.0059	1.91
[N-]=[N+]=NCc1ccccc1[C@@H]1OC(c2ccc(OCCCO)cc2)=N[C@]1(CCS(=O)(=O)c1ccccc1)C(=O)NCC(O)CO (stereo not given in full)	2.39	1.28	0.546	1.03	1.29	1.05	-0.145	0.171	1.16	-1.93 (inactive)	0.541	-0.866 (inactive)	-0.701 (inactive)	1.71 (inactive)	-1.17 (inactive)	0.962	0.0073	1.05	1.36	0.0169
CO[C@H]1O[C@H](CO)[C@@H](OC(=O)Nc2ccc3c(c2)OCO3)[C@H](OC(=O)c2cc3ccccc3[nH]2)[C@H]1OC(=O)c1cc2ccccc2[nH]1	0.935	-0.174	0.622	-0.3	0.372	0.791	-1.56	0.366	-0.0971	-2.78 (inactive)	0.0957	-2.92 (inactive)	-1.37 (inactive)	1.03 (inactive)	-1.29 (inactive)	0.483	-0.128	0.103	-0.214	0.458
CN(C)C(=O)[C@]1(CCS(=O)(=O)c2ccccc2)N=C(c2ccc(OCCCO)cc2)O[C@@H]1c1ccccc1N=[N+]=[N-]	1.21	1.27	1.46	1.02	1.44	0.943	1.08	0.762	0.941	-12.3 (active)	0.758	-2.79 (inactive)	0.0474 (inactive)	1.92 (inactive)	-0.977 (inactive)	2.06	0.246	1.42	1.78	0.605
CCOC(=O)C1=CC[C@@H](c2cccc(Cl)c2)N(S(=O)(=O)c2ccc(C)cc2)C1	1.66	1.14	0.399	-0.112	0.191	-0.0072	2.48	-0.345	0.844	-2.75 (inactive)	-0.159	-5.08 (inactive)	-0.06 (inactive)	-0.574 (inactive)	0.132 (inactive)	0.449	0.0173	0.176	0.193	-0.327
CC(CO)N1C(=O)[C@@H]2[C@H]3C(=O)OCC=C[C@H]3OC23C=CCN(Cc2ccccc2)C(=O)[C@@H]13 (stereo not given in full)	0.543	-0.696	0.769	-0.854	-0.139	-0.173	-0.376	-0.279	0.22	-3.05 (inactive)	0.0691	0.0021 (inactive)	-1.11 (inactive)	-1.44 (inactive)	-1.08 (inactive)	-0.245	-0.21	-1.32	-0.14	-0.0627
C#CCN([C@@H](Cc1ccc(O)cc1)C(=O)OC)[C@@H](/C=C/C1CC1)[C@H](O)Cc1ccccc1	0.241	-0.968	-0.0524	-0.519	0.814	-0.0354	-1.6	0.618	-0.55	-0.0396 (inactive)	-0.595	-5.26 (inactive)	0.709 (inactive)	16.1 (active)	1.17 (inactive)	-0.492	-0.128	-0.541	-0.12	0.825
COC(=O)[C@@]1(Cc2ccccc2)[C@H]2c3cc(C(=O)N(C)C)n(Cc4c(CO)[nH]cc(C)c4=O)c3C[C@H]2CN1C(=O)c1ccccc1	0.886	0.677	0.206	0.819	-0.0699	-0.615	0.238	-0.016	1	0.379 (inactive)	0.259	0.229 (inactive)	0.268 (inactive)	-0.568 (inactive)	0.977 (inactive)	0.0174	-0.0963	0.376	0.478	-0.842
CCOC(=O)C[C@H]1[C@H](OC(=O)c2ccccc2-c2ccccc2)[C@@H](NC(=O)C2CCCCC2)c2cc(OCCCO)ccc2N1C(=O)Cc1ccc(OC)cc1	0.0271	-0.525	0.559	-0.873	-0.211	-0.377	1.58	0.442	0.752	0.0079 (inactive)	0.0136	-0.226 (inactive)	0.642 (inactive)	4.65 (inactive)	0.899 (inactive)	0.0611	-0.0736	-0.0183	0.307	-0.0275
CC[C@H]1C2=C3C(CC[C@H]4C(OCc5ccc(F)cc5C(F)(F)F)OC[C@](C)([C@@H]34)N(C(=O)OC(C)(C)C)C2)C(COC)C1COC (stereo not given in full)	-0.0372	0.0144	-0.093	-0.0416	-0.0566	-0.758	0.767	-0.477	0.225	0.303 (inactive)	-0.173	0.0724 (inactive)	1.02 (inactive)	-0.379 (inactive)	1.01 (inactive)	-0.214	0.029	-0.0927	-0.0476	-1.3
